Compounds with a hit are over-represented: about 9.3% of the library has one in this group of screens.
ELG1 genotox = inducers of genotoxicity in HEK293T ELG1-luciferase cells; HEK293T ELG1-luciferase reporter, luminescence, 16 h; Potency, µM (top dose mostly 46 µM), without a hit: at the highest dose activity change, positive = activation, hits mostly activators; 1.3% of 330,000 active; AID 504466; note: % of control where 0% means no effect; nearly all actives have a fitted effect of over 60% in size
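Screening used a luciferase reporter fused to human ELG1 in HEK293T cells. Luminescence was read on a CCD plate imager after 16 hr exposure and 30 min ONE-Glo incubation.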
NPC1 promoter act = NPC1 promoter activation; Huh7 NPC1 promoter luciferase reporter, 24 h; Potency, µM (top dose mostly 9.22 µM), for inactives: top-dose activation, usual class: activators; 2.4% of 320,000 active; AID 485313; note: % of control where 0% means no effect; nearly all actives have a fitted effect of over 60% in size
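Readout is luciferase luminescence, reflecting NPC1 promoter activation in stably transfected Huh7 cells after 24 h compound exposure at 37 °C in reduced-serum medium with 10% FBS.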
FLuc modulator = inhibits or activates purified firefly luciferase, miR-21 counter-screen | purified FLuc, Km substrates, luminescence inhibition | P08659 | AID 588342 | 6.9% of 360,000 active | Potency, µM (top dose mostly 57.5 µM), for the others: at the top dose activity change, negative = inhibition, actives largely listed as inhibitors;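 note: plate controls were vehicle for no effect and reference inhibitor for full effect; nearly all actives have a fitted effect of over 55% in size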
Target sequence (P08659 whole entry, looked up): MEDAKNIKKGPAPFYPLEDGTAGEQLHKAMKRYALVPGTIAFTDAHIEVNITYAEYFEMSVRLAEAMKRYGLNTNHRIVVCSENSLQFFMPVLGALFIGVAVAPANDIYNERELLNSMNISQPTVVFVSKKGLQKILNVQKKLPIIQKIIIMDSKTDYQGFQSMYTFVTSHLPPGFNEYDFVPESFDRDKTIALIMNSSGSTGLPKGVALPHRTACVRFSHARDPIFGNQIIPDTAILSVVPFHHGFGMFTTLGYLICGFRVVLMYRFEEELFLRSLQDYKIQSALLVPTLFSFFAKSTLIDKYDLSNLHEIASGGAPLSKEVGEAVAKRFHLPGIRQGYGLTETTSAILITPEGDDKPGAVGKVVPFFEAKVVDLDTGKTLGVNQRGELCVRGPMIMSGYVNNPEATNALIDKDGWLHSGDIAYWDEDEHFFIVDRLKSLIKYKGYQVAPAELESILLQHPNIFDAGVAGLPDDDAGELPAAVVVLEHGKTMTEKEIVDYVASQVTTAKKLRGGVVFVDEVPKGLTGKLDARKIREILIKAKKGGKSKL
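Purified P. pyralis luciferase, 10 nM final, with Km-level 10 uM D-luciferin and 10 uM ATP in 50 mM Tris acetate pH 7.5, 10 mM Mg acetate, 0.01% Tween-20, 0.05% BSA; 6-point qHTS titration about 60 µM downward; luminescence read.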
ELG1 repair inh = inhibitors of ELG1-dependent DNA repair in HEK293T cells. 2.3% of 330,000 active. AID 504467. HEK293T ELG1-luciferase reporter, luminescence, 16 h; DNA damage induced by 5-fluorouridine. Potency, µM (series often up to 46.1 µM), inactives show at the highest dose activity change, negative = inhibition, hits mostly inhibitors; note: % is set by controls: 0 for no effect and ±100 for the full control effect; nearly all actives have a fitted effect of over 55% in size
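Luminescence from the luciferase reporter, measured 30 min after ONE-Glo reagent at room temperature, was the read-out. Beforehand, 2,000 cells per well were exposed for 16 hr at 37 °C to 5-fluorouridine together with compound or vehicle.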
Rab9 prom act = Rab9 promoter activation; Huh7 Rab9 promoter-luciferase reporter, luminescence, 24 h; Potency, µM (top dose mostly 9.22 µM), inactives show at the top dose activation, negative = inhibition, usual class: activators; 2.8% of 320,000 active; AID 485297; note: % of control where 0% means no effect; nearly all actives have a fitted effect of over 60% in size
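Promoter activation is measured as luciferase luminescence in Huh7 cells stably transfected with a Rab9 promoter–luciferase construct, following 24 h compound exposure at 37 °C and 10 min reagent incubation at ambient temperature.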
SMN2 splice enh = increases expression of the SMN2 splice variant; HEK293 SMN2-luciferase splicing reporter, luminescence, 30-36 h; Potency, µM (doses to about 46.1 µM), for the others: at the highest dose activity change, positive = activation, usual class: activators; 2.8% of 210,000 active; note: % of control where 0% means no effect; nearly all actives have a fitted effect of over 55% in size
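HEK293 cells carry an SMN2 […]–luciferase reporter in which exon 7 inclusion puts luciferase in frame. Cells were plated 10-12 h before compound addition, then incubated 30-36 h at 37C. ONE-Glo luminescence was read; sodium butyrate at 4.5 mM final served as control.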
The depositor's hits bear a star; u = inconclusive; x = no result shown; [ ] = dose if it differs, or a comment. Calls come from the whole dose curve; as a rule, active = well fitted curve in the direction sought with a large enough effect; inconclusive = small, poorly fitted or top-dose-only effect, or another doubt; inactive = no such curve, though single readings can be large; an effect the other way counts as inactive or inconclusive. Potency is the fitted concentration of half-maximal effect.

SMILES | ELG1 genotox | NPC1 promoter act | FLuc modulator | ELG1 repair inh | Rab9 prom act | SMN2 splice enh
CC(=O)N1CCc2cc(S(=O)(=O)NCCC(=O)NC3CCCc4ccccc43)ccc21 (centres undefined) | 5% | -3% | -2% | 13µM* | -1% | -65%
CCOc1cccc(C(=O)Nc2nccs2)c1 | u | u | 15µM* | u | u | u
O=C1/C(=C\c2ccco2)CCC/C1=C\c1ccco1 | 15µM* | 4µM* | 4.8µM* | u | 3.2µM* | 18µM*
O=C(NCCc1ccccc1)c1ccc(Cl)c(S(=O)(=O)N2CCCC2)c1 | -3% | -1% | 4% | -10% | -2% | x
Cc1nc(C(=O)NC2CCCCC2)sc1C1(C)CC(c2cccc([N+](=O)[O-])c2)=NO1 (centres undefined) | -7% | -6% | 2% | u | -2% | x
Cc1ccc2cc(COC(=O)c3ccco3)c(=O)[nH]c2c1 | 2% | -1% | -5% | 3% | -4% | 2%
COc1cccc(/C=N/Nc2nc(Nc3ccc([N+](=O)[O-])cc3)nc(N3CCCC3)n2)c1O | -17% | -22% | -12% | 6.5µM* | -13% | -53%
Cc1ccc(OCC(=O)Nc2ccncc2)cc1 | 5% | 0% | 13µM* | -6% | 0% | x
N#Cc1cc(-c2ccccc2)[nH]c1-c1nccc2ccccc12 | -13% | -4% | u | 9.2µM* | -5% | x
Cc1cccnc1NC(=S)NC(=O)c1oc2ccccc2c1C | u | 1.8µM* | 19µM* | u | 3.2µM* | x
CCC1CCc2sc(C(=O)NCc3ccccn3)cc2C1 (centres undefined) | u | u | 15µM* | u | 28% | x
Oc1ccc(Br)cc1-c1cc(-c2ccccc2F)[nH]n1 | 0% | -5% | -2%[2.3 µM] | -20% | -1% | u
O=C(CCCC(=O)c1ccc(O)cc1)c1ccc(O)cc1 | 4.6µM* | 3.5µM* | 2.4µM* | u | u | x
COc1ccccc1NC(=O)COC(=O)c1cc2c(s1)CCC2 | 0% | -3% | 8.5µM* | 4% | 3% | x
CCn1c(=O)c2sccc2n2c(CCCC(=O)Nc3ccc(C)cc3)nnc12 | x | x | -2% | x | x | x
Cc1ccc(Cc2cnc(NC(=O)C3CCCO3)s2)cc1 (centres undefined) | u | 1.1µM* | 3µM* | u | 1.3µM* | 14µM*
COc1ccc2cc(-c3ccn[nH]3)ccc2c1 | 5.8µM* | 2.2µM* | 1.3µM* | u | 1.8µM* | x
CCOC(=O)c1[nH]c2ccc(OCC)cc2c1NC(=O)CN1CCC2(CC1)OCCO2 | 5% | 11% | 2% | 8.2µM* | 1% | 17%
CC1(C)CCCN(Cc2c(O)ccc3c(=O)c(-c4nc5ccccc5s4)c(N)oc23)C1 | u | 11% | 6µM* | u | u | x
CCc1ccc(C2Sc3ccccc3NC3=C2C(=O)c2ccccc23)cc1 (centres undefined) | x | x | 11µM* | x | x | -79%
N#Cc1c(N)nc2c(c1-c1cccc(O)c1)CCCCCC2 | -1% | -1% | 0% | -5% | 2% | 7%
Cc1cc(C(=O)Nc2ccc(Cl)cc2)n(-c2ccccc2)n1 | 5% | 1% | -20% | 14% | 1% | x
CC(C)Cc1nnc(NC(=O)c2ccc3c(c2)OCCO3)s1 | u | 2µM* | 1.9µM* | u | 0.63µM* | x
COc1ccc(-c2c[n+](CC(=O)OC3CC(C)CCC3C(C)C)c3n2CCC3)cc1 (centres undefined) | -17% | -36% | 5% | u | -25% | -78%
Cc1ccc(C(=O)Nc2ccccc2C(=O)NC(Cc2c[nH]c3ccccc23)C(=O)O)cc1 (centres undefined) | 9% | 11% | 11µM* | u | 21% | 23%
SMILES | ELG1 genotox | NPC1 promoter act | FLuc modulator | ELG1 repair inh | Rab9 prom act | SMN2 splice enh
CNC(=O)c1ccc(-c2nc(-c3ccccc3)cs2)cc1 | u | u | 9.5µM* | u | 4µM* | 16µM*
COc1cc2c3c(c1OC)C1(C=CC(=NO)C=C1)CC3N(C(C)=O)CC2 (centres undefined) | 4% | 0% | 1% | 3% | -2% | 0%
NC(=O)[C@@H]1CC2(CC(c3cccc(NC(=O)COc4ccc(Cl)cc4)c3)=NO2)CN1C(=O)COc1ccc(Cl)cc1 (some centres undefined) | -15% | -9% | 12µM* | u | -18% | x
COc1ccc(NC(=O)CCc2ccccc2)cc1S(=O)(=O)N1CCCCC1 | 1% | -2% | 0% | -18% | -15% | x
Nc1ccc(OCc2ccccc2)cc1 | 19% | 28% | u | u | u | 13µM*
COc1ccc(CC2=C(O)c3ccccc3C(=O)C2=O)cc1 | -7% | 2% | 1% | -6% | 6% | x
O=C(COc1ccc(Br)cc1)NNC(=S)NC(=O)c1ccccc1[N+](=O)[O-] | -2% | -4% | 6% | 7% | -10% | 8%
CCN(CC)c1ccc(N=C2C(=O)Nc3ccccc32)cc1 | -9% | 1% | 6.7µM* | 16µM* | 6% | x
O=C(O)c1cccc(-n2c(/C=C/c3ccccc3)nc3ccccc3c2=O)c1 | 2% | -6% | u | 15% | 1% | x
C/C(=N/NC(=O)c1cc(C(C)C)[nH]n1)c1cccs1 | u | 0.4µM* | 5.4µM* | u | 0.5µM* | 11µM*
O=C(c1cccc(S(=O)(=O)N2CCN(c3ccc(F)cc3)CC2)c1)N1CCCC1 | 1% | x | x | -18% | x | x
CCN1CCN(C(=O)c2ccc(OC3CCN(CCc4ccccc4)CC3)cc2)[C@@H](C)C1=O | -1% | -7% | 5% | 4% | 6% | x
CCc1ccc(CC2S/C(=C(\C#N)C(C)=O)NC2=O)cc1 (centres undefined) | -7% | 3% | u | 0% | -9% | 11µM*
CC(C)(C)/C=N/NC(=O)CNC(=O)c1ccc2c(c1)OCCO2 | -1% | -4% | 0% | 10% | 0% | -52%
COc1ccc2c(c1)C(=O)c1ccccc1CO2 | u | 4µM* | 6µM* | u | 3.2µM* | u
CCN(CC)C(=O)c1[nH]cnc1C(=O)N[C@@H](C)c1ccccc1 | -1% | -2% | 10% | 0% | -9% | x
O=C(N/N=C/c1ccc(Br)s1)Nc1ccccc1 | 13% | 27% | u | u | u | 28%
COc1ccc(/C=C/C(=O)Nc2ccccc2C(F)(F)F)cc1 | 10% | u | u | u | u | u
O=C1C2C3C=CC(C3)C2C(=O)N1CCCCCCN1C(=O)C2C3C=CC(C3)C2C1=O (centres undefined) | u | -19% | 4.3µM* | u | 4µM* | x
COc1cc(SC)ccc1C(=O)Nc1ccc(Cl)cn1 | u | 0.89µM* | 0.076µM* | u | 0.89µM* | x
COCCN=C1NN=C(c2cc(C)n(CC3CCCO3)c2C)CS1 (centres undefined) | 12% | 28% | u | 6% | u | -16%
O=C(Nc1cccc(-c2csc(Nc3ccccc3)n2)c1)c1ccccc1 | -3% | u | 1.7µM* | u | u | x

Screening data: PubChem BioAssay, National Center for Advancing Translational Sciences (NCATS)
